# Reference: PubChem BioAssay
# Activity calls are given as the source filed them. Unless noted, no rule for the calls is given here.
# Key:
# [1] = anti-His antibody binders, primary screen, artefact control for SMM control protein annotation, biochemical, small-molecule microarray, 635 nm fluorescence (AID 1128); settings: anti-His Alexa647 antibody binding, higher = more signal;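 also: score merges feature fluorescence with signal-to-noise for each printed compound spot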
# [2] = test system: Human papillomavirus type 1a E7 protein (residues 1-88); assay: HPV1a E7 small-molecule binders, primary screen, biochemical, small-molecule microarray, residues 1-88, 635 nm (AID 1129); settings: small-molecule microarray binding, fluorescence 635 nm; higher = more signal
# [3] = molecular target: Focal adhesion kinase 1 (Homo sapiens) (UniProt Q05397); assay: small-molecule microarray binders of FAK, primary screen, biochemical, 635/667 nm fluorescence, BSA, DTT (AID 1130); settings: PTK2 binding, 635 nm fluorescence, higher = more signal;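 also: composite of spot emission at 667 nm and signal to noise over triplicate slides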
# Sequence of Focal adhesion kinase 1 (Homo sapiens) (Q05397 whole entry, looked up): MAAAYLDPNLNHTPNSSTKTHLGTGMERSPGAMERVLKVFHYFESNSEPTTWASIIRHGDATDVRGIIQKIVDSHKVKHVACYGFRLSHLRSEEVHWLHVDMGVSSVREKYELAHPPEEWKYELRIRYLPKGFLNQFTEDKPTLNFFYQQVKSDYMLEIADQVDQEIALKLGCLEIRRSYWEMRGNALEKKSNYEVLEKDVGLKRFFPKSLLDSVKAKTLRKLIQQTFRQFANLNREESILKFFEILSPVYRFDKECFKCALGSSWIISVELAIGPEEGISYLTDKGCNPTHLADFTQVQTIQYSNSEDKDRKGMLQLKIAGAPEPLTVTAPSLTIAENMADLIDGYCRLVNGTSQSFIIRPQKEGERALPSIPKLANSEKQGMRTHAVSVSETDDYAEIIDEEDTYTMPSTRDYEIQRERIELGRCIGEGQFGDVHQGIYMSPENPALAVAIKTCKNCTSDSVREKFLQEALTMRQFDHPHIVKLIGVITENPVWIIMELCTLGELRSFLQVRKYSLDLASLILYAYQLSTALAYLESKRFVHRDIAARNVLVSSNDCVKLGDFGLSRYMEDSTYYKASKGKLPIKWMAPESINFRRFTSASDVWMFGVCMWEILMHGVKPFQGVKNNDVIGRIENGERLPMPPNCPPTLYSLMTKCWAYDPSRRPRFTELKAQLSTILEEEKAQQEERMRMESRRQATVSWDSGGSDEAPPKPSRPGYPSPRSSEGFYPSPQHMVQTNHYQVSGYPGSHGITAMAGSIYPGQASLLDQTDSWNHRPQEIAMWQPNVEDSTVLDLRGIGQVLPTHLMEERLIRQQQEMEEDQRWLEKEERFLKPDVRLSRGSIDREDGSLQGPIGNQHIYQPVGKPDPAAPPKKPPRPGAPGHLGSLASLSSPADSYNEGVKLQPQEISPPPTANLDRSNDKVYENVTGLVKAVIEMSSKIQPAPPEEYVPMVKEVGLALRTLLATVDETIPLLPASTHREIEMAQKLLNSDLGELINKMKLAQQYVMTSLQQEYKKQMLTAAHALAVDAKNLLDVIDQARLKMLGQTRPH
# [4] = test system: Fibrinogen (Alexa647-labelled); assay: fibrinogen binders on compound microarrays, profiling panel, artefact control for SMM control-protein annotation, biochemical, small-molecule microarray, 635/667 nm fluorescence (AID 1131); settings: fibrinogen-A647 binding fluorescence, higher = more signal;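 also: z-score merges 667 nm fluorescence with per-spot signal-to-noise over triplicate slides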
# [5] = molecular target: Follistatin (Homo sapiens) (UniProt P19883); assay: follistatin binders on small-molecule microarrays, primary screen, biochemical, small-molecule microarray, 635/667 nm fluorescence (AID 1132); settings: FST binding, 635 nm fluorescence, higher = more signal
# Sequence of Follistatin (Homo sapiens) (P19883 whole entry, looked up): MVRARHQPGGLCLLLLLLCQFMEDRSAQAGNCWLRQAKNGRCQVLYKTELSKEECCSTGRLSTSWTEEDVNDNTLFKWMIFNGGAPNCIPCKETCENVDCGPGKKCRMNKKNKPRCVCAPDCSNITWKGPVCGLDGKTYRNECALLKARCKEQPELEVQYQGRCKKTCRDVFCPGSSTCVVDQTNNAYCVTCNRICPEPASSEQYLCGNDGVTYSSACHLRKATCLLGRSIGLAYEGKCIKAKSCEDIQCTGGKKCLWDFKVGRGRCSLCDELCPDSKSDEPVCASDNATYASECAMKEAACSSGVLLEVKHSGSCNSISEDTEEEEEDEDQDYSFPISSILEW
# [6] = molecular target: Fibroblast growth factor 2 (Homo sapiens) (UniProt P09038); assay: FGF2 binders on small-molecule microarrays, primary screen, biochemical, small-molecule microarray, 635/667 nm fluorescence (AID 1133); settings: small-molecule microarray binding, FGF2, fluorescence 635/667; higher = more signal
# Sequence of Fibroblast growth factor 2 (Homo sapiens) (P09038 whole entry, looked up): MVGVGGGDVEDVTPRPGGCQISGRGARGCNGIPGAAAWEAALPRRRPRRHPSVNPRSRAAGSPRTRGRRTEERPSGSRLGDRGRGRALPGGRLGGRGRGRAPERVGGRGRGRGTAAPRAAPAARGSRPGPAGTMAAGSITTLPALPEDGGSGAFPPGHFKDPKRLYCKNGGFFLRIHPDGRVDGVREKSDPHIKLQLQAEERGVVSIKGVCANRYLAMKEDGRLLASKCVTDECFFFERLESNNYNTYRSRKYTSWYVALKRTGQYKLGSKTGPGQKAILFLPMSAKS
# [7] = mitochondrial membrane potential change in A549 cells, profiling panel, cell-based, JC-1 fluorescence, basal, 24 h, 100 nL (AID 1138); settings: higher = more signal;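 also: A549 lung adenocarcinoma cells under basal conditions with no added stimulus; test concentration not given here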
# [8] = test system: Lefty1; assay: Lefty1 binders on small-molecule microarrays, primary screen, biochemical, small-molecule microarray, 635/667 nm fluorescence (AID 1139); settings: small-molecule microarray binding, fluorescence 635/667; higher = more signal
# [9] = test system: wheat germ agglutinin (Triticum aestivum), Alexa647-labelled; assay: wheat germ agglutinin binders on compound microarrays, profiling panel, artefact control for SMM control-protein annotation, biochemical, small-molecule microarray, 635/667 nm fluorescence (AID 1140); settings: WGA-A647 binding, 635 nm fluorescence, higher = more signal;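 also: score merges 667 nm feature emission with signal to noise over triplicate slides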
# [10] = molecular target: Luciferin 4-monooxygenase (Photinus pyralis) (UniProt P08659); assay: firefly luciferase enzyme inhibitors, primary screen, biochemical, luminescence, purified enzyme, 2006 set (AID 1141); settings: SteadyGlo luminescence, 30 min, higher = more signal, called active from +8 up or from −8 down;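 also: cell-free assay with purified firefly luciferase at 100 ng per well in PBS; test concentration not given here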
# Sequence of Luciferin 4-monooxygenase (Photinus pyralis) (P08659 whole entry, looked up): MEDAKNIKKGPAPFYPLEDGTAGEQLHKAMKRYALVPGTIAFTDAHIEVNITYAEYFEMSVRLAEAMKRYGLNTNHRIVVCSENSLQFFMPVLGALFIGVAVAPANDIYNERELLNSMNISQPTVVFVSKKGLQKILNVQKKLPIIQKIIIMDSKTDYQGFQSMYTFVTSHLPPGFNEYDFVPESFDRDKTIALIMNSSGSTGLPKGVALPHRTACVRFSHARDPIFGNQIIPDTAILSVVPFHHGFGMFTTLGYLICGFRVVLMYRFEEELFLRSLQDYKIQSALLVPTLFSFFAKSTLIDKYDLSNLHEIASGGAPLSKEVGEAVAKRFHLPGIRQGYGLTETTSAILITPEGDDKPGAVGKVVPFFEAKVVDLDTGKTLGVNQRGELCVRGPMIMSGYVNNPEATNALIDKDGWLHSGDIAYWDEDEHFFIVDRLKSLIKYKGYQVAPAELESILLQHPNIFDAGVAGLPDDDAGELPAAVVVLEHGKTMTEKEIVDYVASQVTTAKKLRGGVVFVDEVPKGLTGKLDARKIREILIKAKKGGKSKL
# [11] = test system: Wnt5a (protein binding on small-molecule microarray); assay: Wnt5a binders on small-molecule microarray, primary screen, biophysical, 635/667 nm fluorescence (AID 1142); settings: 635 nm fluorescence, higher = more signal;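 also: fluorescence read at 667 nm with signal to noise per printed feature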
# [12] = cell viability in Huh7 cells, primary screen, cytotoxicity control for HCV replication inhibitor project, CellTiter-Glo luminescence, basal, 48 h (AID 1143); settings: Huh7 HCV replicon, higher = more signal, called active from +8 up or from −8 down;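 also: Huh7 hepatoma cells carrying a hepatitis C replication reporter with no stimulus; test concentration not given here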
# [13] = P. aeruginosa biofilm formation inhibitors, primary screen, PAO1 strain, BacTiter-Glo luminescence, LB-PBS (AID 1144); settings: 12 h, higher = more signal
# [14] = CREB reporter modulators without forskolin, primary screen, cell-based, PC12, CRE-LacZ reporter, unstimulated (AID 1145); settings: no forskolin, luminescence, 4.5 h, higher = more signal, called active from +8 up or from −8 down
# [15] = CREB reporter modulators under forskolin, primary screen, cell-based, PC12, CRE-LacZ reporter, forskolin-stimulated (AID 1146); settings: luminescence, 4.5 h, higher = more signal, called active from +8 up or from −8 down;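 also: PC12 cells with 6xCRE LacZ reporter stimulated by forskolin 10 µM; beta-galactosidase reporter signal reflecting CREB driven transcription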
# [16] = molecular target: Streptavidin (Streptomyces avidinii) (UniProt P22629); assay: streptavidin binders on small-molecule microarray, primary screen, artefact control for SMM compound annotation, biophysical, 635/667 nm fluorescence (AID 1147); settings: streptavidin binding, higher = more signal;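 also: signal reflects streptavidin binding to arrayed compounds as a control protein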
# Sequence of Streptavidin (Streptomyces avidinii) (P22629 whole entry, looked up): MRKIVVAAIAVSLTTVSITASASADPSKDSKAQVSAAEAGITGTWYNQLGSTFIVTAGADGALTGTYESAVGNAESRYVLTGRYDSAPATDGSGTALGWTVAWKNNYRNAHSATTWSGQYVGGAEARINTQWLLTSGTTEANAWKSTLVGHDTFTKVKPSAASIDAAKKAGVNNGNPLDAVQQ
# [17] = small-molecule binders of probe aInhba, primary screen, biochemical, small-molecule microarray, 635/667 nm fluorescence (AID 1148); settings: higher = more signal;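 also: score merges 667nm spot fluorescence with signal-to-noise for antibody binding to printed compounds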
# [18] = molecular target: Torsin-1A (Homo sapiens) (UniProt O14656); assay: torsin A binders from cell lysate, primary screen, small-molecule microarray, wild-type, 635/667 nm (AID 1149); settings: COS7 hTOR1A-WT lysate, 635 nm fluorescence, higher = more signal
# Sequence of Torsin-1A (Homo sapiens) (O14656 whole entry, looked up): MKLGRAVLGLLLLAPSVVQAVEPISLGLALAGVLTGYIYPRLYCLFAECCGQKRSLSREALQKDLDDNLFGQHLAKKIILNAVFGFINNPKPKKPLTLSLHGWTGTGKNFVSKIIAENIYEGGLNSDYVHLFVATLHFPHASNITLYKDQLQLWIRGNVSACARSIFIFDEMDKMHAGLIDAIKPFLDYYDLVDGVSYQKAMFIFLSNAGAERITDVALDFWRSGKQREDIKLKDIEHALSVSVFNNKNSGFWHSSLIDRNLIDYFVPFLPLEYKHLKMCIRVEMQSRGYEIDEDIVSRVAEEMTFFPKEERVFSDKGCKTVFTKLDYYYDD
# [19] = molecular target: Torsin-1A (Homo sapiens) (UniProt O14656); assay: small-molecule binders of mutant TOR1A in lysate, primary screen, cell lysate, small-molecule microarray, COS7 lysate, 635/667 nm fluorescence (AID 1150); settings: COS7 hTOR1A mutant lysate, 635 nm fluorescence, higher = more signal;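 also: score pools 667 nm emission and signal to noise measuring lysate protein binding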
# [20] = test system: Sonic hedgehog protein (Shh); assay: small-molecule binders of Shh protein, primary screen, biochemical, small-molecule microarray, 635/667 nm fluorescence (AID 1151); settings: small-molecule microarray binding, 635 nm fluorescence; higher = more signal;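 also: Shh protein binding to compounds spotted on small-molecule microarray slides; score combines spot fluorescence intensity with signal-to-noise across triplicate slides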
Compound,composite z-score [1],composite z-score [2],composite z-score [3],composite z-score [4],composite z-score [5],composite z-score [6],z-score [7],composite z-score [8],composite z-score [9],z-score [10],composite z-score [11],z-score [12],z-score [13],z-score [14],z-score [15],composite z-score [16],composite z-score [17],composite z-score [18],composite z-score [19],composite z-score [20]
O=C1O[C@@H](c2ccccc2)[C@@H](c2ccccc2)N2[C@@H](c3ccccc3OCCO)[C@]3(C(=O)Nc4ccc(C#CC5=CCCCC5)cc43)[C@@H](C(=O)NC[C@H](O)c3ccccc3)[C@H]12,1.08,1.13,0.0363,0.883,0.961,1.51,-1.69,1.02,-0.186,-1.32 (inactive),0.361,-6.39 (inactive),-0.534 (inactive),-1.56 (inactive),-1.15 (inactive),0.625,0.162,0.385,-0.0373,1.99
CCOC(=O)C1=CC[C@@H](c2cc(Cl)ccc2Cl)N(S(=O)(=O)c2ccc(C)cc2)[C@H]1c1ccc(OC)cc1,-0.128,-0.199,0.262,-1.17,0.258,-0.413,0.581,-0.526,0.0203,0.953 (inactive),1.11,-4.08 (inactive),0.42 (inactive),0.472 (inactive),-0.555 (inactive),0.0102,0.482,0.234,0.42,0.172
COc1ccc([Si](C)(C)[C@@H]2[C@@H](CC(=O)N3CCC[C@H]3CO)O[C@]3(C(=O)N(Cc4ccc(N5C(=O)c6cccc7cccc5c67)cc4)c4ccccc43)[C@H]2C)cc1,1.96,1.2,0.566,0.759,1.1,1.54,-0.438,1.2,0.719,0.508 (inactive),0.761,-4.78 (inactive),-0.489 (inactive),0.995 (inactive),-0.0202 (inactive),0.0541,0.0184,0.344,0.72,2.06
C=C(/C(=C/C[C@@H](OC(=O)c1ccncc1)c1ccc(OCCO)cc1)c1cc(C(=O)OC)ccc1OC)C(C)C,0.217,1.19,-0.4,0.135,0.623,0.417,0.628,0.632,0.592,-0.467 (inactive),0.308,-1.79 (inactive),-0.745 (inactive),2.06 (inactive),0.96 (inactive),0.747,-0.271,0.0376,0.266,1.7
C=CC[C@@]1(C(=O)N2CCCCC2)N=C(c2ccc(OCCCO)cc2)O[C@@H]1c1ccccc1,2.8,1.2,1.58,0.935,0.939,0.0286,1.9,-0.034,1.08,-0.952 (inactive),0.18,-3.63 (inactive),0.222 (inactive),1.5 (inactive),-0.134 (inactive),0.0319,0.411,0.521,1.22,-0.229
